# Assay results: ChEMBL document CHEMBL1961873, “Compounds: GSK PKIS; Assays: Nanosyn kinase panel” (2012)
# Target: Mitogen-activated protein kinase 3 (Homo sapiens) (UniProt P27361)
# Details: at 0.1 µM
# 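Note: each value is a mean inhibition figure.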
# Sequence of Mitogen-activated protein kinase 3 (Homo sapiens) (P27361 whole entry): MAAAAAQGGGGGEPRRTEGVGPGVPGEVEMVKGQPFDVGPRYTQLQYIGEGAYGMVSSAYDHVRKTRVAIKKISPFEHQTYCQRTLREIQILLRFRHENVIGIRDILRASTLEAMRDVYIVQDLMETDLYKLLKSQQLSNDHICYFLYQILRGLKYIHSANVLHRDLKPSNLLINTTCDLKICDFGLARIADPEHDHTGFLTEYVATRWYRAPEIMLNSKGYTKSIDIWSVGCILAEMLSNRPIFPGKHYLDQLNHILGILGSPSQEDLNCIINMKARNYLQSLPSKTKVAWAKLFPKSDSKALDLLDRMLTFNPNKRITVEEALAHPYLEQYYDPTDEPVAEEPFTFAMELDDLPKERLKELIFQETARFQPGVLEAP
row,Structure (SMILES),inhibition [%]
1,CN(C)c1cc2c(Nc3ccc4c(cnn4Cc4ccccc4)c3)ncnc2cn1,0.27
2,COc1cc2ncnc(Nc3ccc4c(cnn4Cc4ccccc4)c3)c2cc1OC,1.19
3,O=C1Nc2ccc(-c3cccnc3)cc2C1=Cc1cc(Br)c(O)c(Br)c1,4.06
4,COc1cc2ncnc(Nc3ccc(C)c(O)c3)c2cc1OC,4.96
5,Cc1ccc2c(-c3ccnc(Nc4ccc5c(c4)OCCO5)n3)c(-c3ccc(C(F)(F)F)cc3)nn2n1,2.57
6,Cc1ccc2c(-c3ccnc(Nc4cccc(C(F)(F)F)c4)n3)c(-c3ccccc3)nn2n1,5.72
7,C[C@@H](Oc1cc(-n2cnc3ccc(OC[C@@H](O)CO)cc32)sc1C(N)=O)c1ccccc1Cl,-0.87
8,CN(C)CCCn1c(-c2nonc2N)nc2cnccc21,2.32
9,CN(c1ccc(NC(=O)Nc2ccc(OC(F)(F)F)cc2)cc1)c1ccnc(Nc2cccc(S(N)(=O)=O)c2)n1,2.67
10,O=C1Nc2ccccc2/C1=C/Nc1ccc2[nH]c(=O)[nH]c2c1,5.69
11,Cc1ccc2c(c1)/C(=N/Nc1ccc(S(N)(=O)=O)cc1)C(=O)N2,2.34
12,CCCN1CCCC(c2ccc(Nc3nc(Nc4cc(F)ccc4C(N)=O)c4cc[nH]c4n3)c(OC)c2)C1 (stereo not drawn),5.61
13,Nc1nccc(-c2c(-c3ccc(F)cc3)nn3cc(C(F)(F)F)ccc23)n1,3.72
14,NS(=O)(=O)c1ccc(-c2cc3ccncc3cc2OCc2ccccc2)cc1,4.03
15,NC(=O)c1sc(-n2cnc3ccccc32)cc1OCc1ccccc1Br,1.19
16,O=S(=O)(CCOCc1ccc(-c2ccc3ncnc(Nc4ccc(OCc5cccc(F)c5)c(Cl)c4)c3c2)o1)c1ccccc1,3.68
17,Nc1ccc(C#Cc2cncnc2Nc2ccc(OCc3cccc(F)c3)c(Cl)c2)cc1,3.61
18,ON=C1CCc2cc(-c3nc(C4CCNCC4)[nH]c3-c3ccncc3)ccc21,1.87
